Assay results: the supplement of paper PMC10849652
About 8,800 targets were measured; listed, in parts, are those with a hit and a random draw of the rest. About 0.5% of all pairs of compound and target were hits.

Columns and labels:
Assay in all cases: log2 fold change, soluble protein after heating vs DMSO (PISA); higher = thermal stabilisation; K562 lysate, 10 uM; active = over 0.2 and 3.5 SD of the protein, either way, in both replicates (recomputed)
lapatinib = compound: CS(=O)(=O)CCNCc1ccc(-c2ccc3ncnc(Nc4ccc(OCc5cccc(F)c5)c(Cl)c4)c3c2)o1 [lapatinib]
In short: (§1)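 Log-two fold change in thermal stability relative to solvent controls is reported from duplicates. For each sample, crude K562 extract from dounce-homogenised pellets in PBS pH 7.4 with 1 mM MgCl2, at 1 mg/mL protein, was treated with 10 μM compound for 30 min. Aliquots heated for 3 min across 48°C-58°C were pooled, brought to 0.5% NP-40 at 4°C and cleared at 21,000xg for 90 min. The supernatant was quantified by TMTpro 16plex LC-MS/MS with channel sums equalised.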

pictilisib = compound: CS(=O)(=O)N1CCN(Cc2cc3nc(-c4cccc5[nH]ncc45)nc(N4CCOCC4)c3s2)CC1 [pictilisib]
In short: as §1

crizotinib = compound: C[C@@H](Oc1cc(-c2cnn(C3CCNCC3)c2)cnc1N)c1c(Cl)ccc(F)c1Cl [crizotinib]
In short: as §1

[1] = compound: C[C@H](C1=CC=C(C=C1)C(=O)NC2=C3C=CNC3=NC=C2)N
In short: as §1

duvelisib = compound: C[C@H](Nc1ncnc2nc[nH]c12)c1cc2cccc(Cl)c2c(=O)n1-c1ccccc1 [duvelisib]
In short: as §1

gandotinib = compound: Cc1cc(Nc2cc(CN3CCOCC3)c3nc(C)c(Cc4ccc(Cl)cc4F)n3n2)n[nH]1 [gandotinib]
In short: as §1

tozasertib = compound: Cc1cc(Nc2cc(N3CCN(C)CC3)nc(Sc3ccc(NC(=O)C4CC4)cc3)n2)n[nH]1 [tozasertib]
In short: as §1

doramapimod = compound: Cc1ccc(-n2nc(C(C)(C)C)cc2NC(=O)Nc2ccc(OCCN3CCOCC3)c3ccccc23)cc1 [doramapimod]
In short: as §1

bafetinib = compound: Cc1ccc(NC(=O)c2ccc(CN3CC[C@H](N(C)C)C3)c(C(F)(F)F)c2)cc1Nc1nccc(-c2cncnc2)n1 [bafetinib]
In short: as §1

[2] = compound: Cc1cccc(CC(=O)N2CCc3c2ccc(-c2cn(C)c4ncnc(N)c24)c3F)n1
In short: as §1

Measured: log2 fold change

PPP1R8 (UniProt Q12972)
inactive: lapatinib 0.025 | pictilisib -0.008 | crizotinib 0.021 | [1] -0.236 | duvelisib -0.035 | gandotinib 0.108 | tozasertib -0.014 | doramapimod -0.011 | bafetinib -0.01 | [2] 0.091

PUS1 (UniProt Q9Y606)
inactive: lapatinib -0.042 | pictilisib -0.058 | crizotinib -0.062 | [1] -0.006 | duvelisib 0.008 | gandotinib -0.033 | tozasertib 0.012 | doramapimod 0.006 | bafetinib -0.047 | [2] 0.027

PPP4R2 (UniProt Q9NY27)
inactive: lapatinib 0.057 | pictilisib -0.003 | crizotinib 0.023 | [1] 0.159 | duvelisib 0.003 | gandotinib -0.011 | tozasertib -0.007 | doramapimod -0.022 | bafetinib 0.021 | [2] -0.048

PTPN7 isoform 3 (UniProt P35236)
inactive: lapatinib -0.025 | pictilisib -0.04 | crizotinib 0.043 | [1] -0.028 | duvelisib -0.006 | gandotinib 0.056 | tozasertib 0 | doramapimod 0.007 | bafetinib 0.036 | [2] 0.115

PGRMC1 (UniProt O00264)
inactive: lapatinib 0.001 | pictilisib -0.023 | crizotinib 0.057 | [1] -0.011 | duvelisib -0.024 | gandotinib 0.047 | tozasertib 0.035 | doramapimod -0.052 | bafetinib 0.004 | [2] 0.018

PLK1 (UniProt P53350)
inactive: lapatinib -0.024 | pictilisib 0.013 | crizotinib -0.179 | [1] 0.168 | duvelisib 0.043 | gandotinib -0.088 | tozasertib 0.003 | doramapimod 0.03 | bafetinib -0.019 | [2] -0.055

PPCDC (UniProt Q96CD2)
Chain of UniProt Q96CD2 (Q96CD2 whole entry, looked up): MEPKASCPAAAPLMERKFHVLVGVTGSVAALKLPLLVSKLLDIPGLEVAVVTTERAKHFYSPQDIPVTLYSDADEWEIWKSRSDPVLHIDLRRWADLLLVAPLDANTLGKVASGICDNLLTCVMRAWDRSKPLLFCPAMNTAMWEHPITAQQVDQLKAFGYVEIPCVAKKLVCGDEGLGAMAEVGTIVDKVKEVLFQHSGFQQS
active: [1] -0.342
inactive: lapatinib -0.023 | pictilisib -0.176 | crizotinib 0 | duvelisib 0.062 | gandotinib 0.152 | tozasertib 0 | doramapimod 0.024 | bafetinib 0.034 | [2] 0.19

PDE2A (UniProt O00408)
inactive: lapatinib 0.005 | pictilisib 0 | crizotinib 0.074 | [1] 0.05 | duvelisib -0.042 | gandotinib 0.138 | tozasertib 0.049 | doramapimod -0.057 | bafetinib 0.051 | [2] 0.041

PDS5A (UniProt Q29RF7)
Chain of UniProt Q29RF7 (Q29RF7 whole entry, looked up): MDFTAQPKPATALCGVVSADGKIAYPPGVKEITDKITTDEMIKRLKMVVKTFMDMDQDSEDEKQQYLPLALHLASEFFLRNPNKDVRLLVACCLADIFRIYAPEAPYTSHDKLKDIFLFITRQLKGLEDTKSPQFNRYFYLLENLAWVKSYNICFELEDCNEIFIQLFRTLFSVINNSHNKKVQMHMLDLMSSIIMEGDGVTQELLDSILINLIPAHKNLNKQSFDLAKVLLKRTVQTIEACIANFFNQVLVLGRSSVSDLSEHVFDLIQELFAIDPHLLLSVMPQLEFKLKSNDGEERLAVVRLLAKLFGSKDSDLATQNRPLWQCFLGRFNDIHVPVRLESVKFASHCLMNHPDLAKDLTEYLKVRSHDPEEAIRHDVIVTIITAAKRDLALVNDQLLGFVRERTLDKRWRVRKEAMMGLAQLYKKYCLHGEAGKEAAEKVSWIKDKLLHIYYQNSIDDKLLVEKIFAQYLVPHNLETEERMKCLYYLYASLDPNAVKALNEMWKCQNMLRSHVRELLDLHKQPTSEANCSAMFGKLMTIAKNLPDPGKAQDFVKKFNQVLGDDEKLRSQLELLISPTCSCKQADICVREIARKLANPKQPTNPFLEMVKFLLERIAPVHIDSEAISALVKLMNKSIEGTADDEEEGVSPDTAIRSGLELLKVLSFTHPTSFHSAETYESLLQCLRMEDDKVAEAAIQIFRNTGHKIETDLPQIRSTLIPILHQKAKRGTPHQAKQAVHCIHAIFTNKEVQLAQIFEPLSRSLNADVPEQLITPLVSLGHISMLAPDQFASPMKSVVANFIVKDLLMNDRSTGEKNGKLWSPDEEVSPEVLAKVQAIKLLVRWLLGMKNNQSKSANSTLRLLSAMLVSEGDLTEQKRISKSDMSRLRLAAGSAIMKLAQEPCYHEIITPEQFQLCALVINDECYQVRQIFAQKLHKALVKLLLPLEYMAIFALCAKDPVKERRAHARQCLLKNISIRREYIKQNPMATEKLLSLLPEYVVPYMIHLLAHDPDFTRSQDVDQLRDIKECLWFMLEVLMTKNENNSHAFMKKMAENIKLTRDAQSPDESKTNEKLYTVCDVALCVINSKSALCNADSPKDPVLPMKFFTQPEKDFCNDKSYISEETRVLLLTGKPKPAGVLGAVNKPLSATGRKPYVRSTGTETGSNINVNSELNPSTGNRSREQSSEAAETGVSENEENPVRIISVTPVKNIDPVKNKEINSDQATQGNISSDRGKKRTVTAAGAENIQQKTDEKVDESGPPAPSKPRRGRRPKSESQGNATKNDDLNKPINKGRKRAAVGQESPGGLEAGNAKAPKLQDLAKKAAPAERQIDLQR
inactive: lapatinib -0.024 | pictilisib -0.053 | crizotinib -0.123 | [1] -0.09 | duvelisib 0.023 | gandotinib -0.127 | tozasertib 0.008 | doramapimod 0.006 | bafetinib -0.075 | [2] 0.125

POLR2G (UniProt P62487)
inactive: lapatinib -0.001 | pictilisib -0.048 | crizotinib 0.016 | [1] -0.04 | duvelisib 0.03 | gandotinib -0.002 | tozasertib -0.04 | doramapimod -0.011 | bafetinib 0.004 | [2] -0.006

PKN1 isoform 2 (UniProt Q16512)
Chain of UniProt Q16512 (Q16512 whole entry, looked up): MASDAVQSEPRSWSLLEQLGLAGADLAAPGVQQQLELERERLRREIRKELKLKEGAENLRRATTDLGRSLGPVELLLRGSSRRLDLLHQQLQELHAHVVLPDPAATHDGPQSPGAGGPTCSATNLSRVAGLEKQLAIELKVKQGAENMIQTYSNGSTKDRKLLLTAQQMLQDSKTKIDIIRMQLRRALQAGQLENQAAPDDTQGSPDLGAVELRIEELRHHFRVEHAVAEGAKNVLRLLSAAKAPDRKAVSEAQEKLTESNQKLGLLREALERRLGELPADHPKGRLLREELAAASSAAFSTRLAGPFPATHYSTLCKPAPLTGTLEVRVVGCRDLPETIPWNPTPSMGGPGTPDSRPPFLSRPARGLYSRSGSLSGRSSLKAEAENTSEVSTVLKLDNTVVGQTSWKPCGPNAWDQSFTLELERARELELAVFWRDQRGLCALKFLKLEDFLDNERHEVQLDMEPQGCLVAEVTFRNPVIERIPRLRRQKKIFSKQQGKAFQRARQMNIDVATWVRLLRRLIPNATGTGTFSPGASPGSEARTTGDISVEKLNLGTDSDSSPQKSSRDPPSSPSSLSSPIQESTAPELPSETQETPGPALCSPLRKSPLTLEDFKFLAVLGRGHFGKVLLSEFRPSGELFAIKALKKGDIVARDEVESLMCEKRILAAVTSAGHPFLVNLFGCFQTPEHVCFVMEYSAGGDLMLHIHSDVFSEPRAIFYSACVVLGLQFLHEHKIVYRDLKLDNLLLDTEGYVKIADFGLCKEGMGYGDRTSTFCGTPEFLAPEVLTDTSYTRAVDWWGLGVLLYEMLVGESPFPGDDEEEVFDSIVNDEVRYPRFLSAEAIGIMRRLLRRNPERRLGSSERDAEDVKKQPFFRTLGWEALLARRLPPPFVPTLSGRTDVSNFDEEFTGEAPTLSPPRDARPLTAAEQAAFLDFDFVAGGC
inactive: lapatinib 0.038 | pictilisib -0.005 | crizotinib -0.032 | [1] 0.095 | duvelisib -0.014 | gandotinib -0.233 | tozasertib -0.005 | doramapimod 0.108 | bafetinib -0.069 | [2] 0.04

PTPN6 isoform 4 (UniProt P29350)
inactive: lapatinib -0.227 | pictilisib -0.058 | crizotinib 0.02 | [1] -0.038 | duvelisib -0.013 | gandotinib -0.28 | tozasertib 0 | doramapimod 0.015 | bafetinib -0.278 | [2] 0.135

PLEKHF1 (UniProt Q96S99)
inactive: lapatinib -0.022 | pictilisib -0.016 | crizotinib -0.021 | [1] -0.043 | duvelisib 0.058 | gandotinib 0.023 | tozasertib 0.02 | doramapimod 0.016 | bafetinib 0.013 | [2] 0.026

PCF11 (UniProt O94913)
inactive: lapatinib -0.017 | pictilisib -0.014 | crizotinib -0.018 | [1] 0.058 | duvelisib 0.005 | gandotinib -0.086 | tozasertib -0.004 | doramapimod -0.031 | bafetinib -0.021 | [2] -0.017

PIGO (UniProt Q8TEQ8)
inactive: lapatinib 0.047 | pictilisib 0.133 | crizotinib -0.02 | [1] 0.019 | duvelisib 0.076 | gandotinib -0.193 | tozasertib 0.117 | doramapimod -0.186 | bafetinib -0.026 | [2] 0.037

PHKG2 (UniProt P15735)
inactive: lapatinib -0.07 | pictilisib -0.069 | crizotinib 0.166 | [1] 0 | duvelisib -0.008 | gandotinib 0.061 | tozasertib -0.051 | doramapimod 0.031 | bafetinib 0.015 | [2] -0.107

PTP4A1 (UniProt Q93096)
Chain of UniProt Q93096 (Q93096 whole entry, looked up): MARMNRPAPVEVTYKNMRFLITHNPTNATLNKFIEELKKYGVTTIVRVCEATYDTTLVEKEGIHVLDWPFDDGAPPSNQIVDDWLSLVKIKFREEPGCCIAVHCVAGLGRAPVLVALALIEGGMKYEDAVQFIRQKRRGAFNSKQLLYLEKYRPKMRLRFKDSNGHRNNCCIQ
inactive: lapatinib -0.002 | pictilisib 0.008 | crizotinib 0.09 | [1] 0.133 | duvelisib 0.023 | gandotinib -0.031 | tozasertib 0.001 | doramapimod -0.009 | bafetinib -0.042 | [2] -0.055

PRIM2 (UniProt P49643)
Chain of UniProt P49643 (P49643 whole entry, looked up): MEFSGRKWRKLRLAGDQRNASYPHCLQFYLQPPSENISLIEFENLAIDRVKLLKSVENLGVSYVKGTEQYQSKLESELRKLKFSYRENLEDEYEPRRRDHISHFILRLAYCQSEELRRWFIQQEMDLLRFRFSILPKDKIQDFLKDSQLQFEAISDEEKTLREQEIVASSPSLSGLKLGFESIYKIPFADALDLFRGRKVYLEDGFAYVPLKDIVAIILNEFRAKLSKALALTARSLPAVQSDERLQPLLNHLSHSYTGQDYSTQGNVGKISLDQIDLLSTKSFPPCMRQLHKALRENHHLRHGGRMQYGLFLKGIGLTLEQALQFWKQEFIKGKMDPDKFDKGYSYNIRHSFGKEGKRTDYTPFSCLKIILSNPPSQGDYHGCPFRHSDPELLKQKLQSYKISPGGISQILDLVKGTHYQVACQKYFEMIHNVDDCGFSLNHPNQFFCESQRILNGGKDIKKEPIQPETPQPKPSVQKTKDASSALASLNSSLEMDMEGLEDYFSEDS
inactive: lapatinib 0.045 | pictilisib -0.025 | crizotinib -0.017 | [1] 0.007 | duvelisib -0.002 | gandotinib -0.056 | tozasertib -0.04 | doramapimod 0.028 | bafetinib -0.1 | [2] 0.004

PLIN2 (UniProt Q99541)
active: gandotinib -0.254
inactive: lapatinib -0.009 | pictilisib -0.041 | crizotinib -0.038 | [1] 0.023 | duvelisib 0.014 | tozasertib 0.096 | doramapimod -0.003 | bafetinib -0.067 | [2] 0.011

PPT2 isoform 3 (UniProt Q9UMR5)
inactive: lapatinib -0.053 | pictilisib -0.032 | crizotinib 0.035 | [1] 0.058 | duvelisib 0.06 | gandotinib 0.016 | tozasertib 0.004 | doramapimod 0 | bafetinib 0.005 | [2] -0.05

PHKA2 (UniProt P46019)
inactive: lapatinib -0.085 | pictilisib -0.042 | crizotinib 0.048 | [1] 0.022 | duvelisib -0.01 | gandotinib -0.035 | tozasertib -0.015 | doramapimod 0.013 | bafetinib -0.109 | [2] -0.012

PFAS (UniProt O15067)
inactive: lapatinib -0.01 | pictilisib -0.011 | crizotinib -0.067 | [1] -0.011 | duvelisib -0.009 | gandotinib 0.002 | tozasertib -0.008 | doramapimod 0.035 | bafetinib -0.028 | [2] 0.019

PIKFYVE (UniProt Q9Y2I7)
inactive: lapatinib -0.039 | pictilisib -0.06 | crizotinib -0.002 | [1] -0.058 | duvelisib -0.013 | gandotinib 0.01 | tozasertib -0.014 | doramapimod 0.029 | bafetinib -0.053 | [2] 0.066

PPP2CA (UniProt P67775)
inactive: lapatinib -0.028 | pictilisib -0.001 | crizotinib 0.159 | [1] 0.051 | duvelisib -0.024 | gandotinib -0.022 | tozasertib -0.116 | doramapimod -0.049 | bafetinib 0.053 | [2] 0.03

PFKFB3 isoform 4 (UniProt Q16875)
inactive: lapatinib -0.228 | pictilisib -0.057 | crizotinib -0.021 | [1] 0.004 | duvelisib -0.009 | gandotinib -0.006 | tozasertib -0.003 | doramapimod 0.007 | bafetinib -0.03 | [2] 0.007

PI4KB (UniProt Q9UBF8)
inactive: lapatinib 0.02 | pictilisib 0.031 | crizotinib -0.011 | [1] -0.01 | duvelisib 0.005 | gandotinib 0.011 | tozasertib -0.02 | doramapimod 0.055 | bafetinib -0.073 | [2] 0.014

PRKRA (UniProt O75569)
inactive: lapatinib 0.01 | pictilisib -0.003 | crizotinib -0.021 | [1] -0.017 | duvelisib 0 | gandotinib -0.094 | tozasertib -0.005 | doramapimod -0.01 | bafetinib -0.003 | [2] 0.032

PRMT7 (UniProt Q9NVM4)
Chain of UniProt Q9NVM4 (Q9NVM4 whole entry, looked up): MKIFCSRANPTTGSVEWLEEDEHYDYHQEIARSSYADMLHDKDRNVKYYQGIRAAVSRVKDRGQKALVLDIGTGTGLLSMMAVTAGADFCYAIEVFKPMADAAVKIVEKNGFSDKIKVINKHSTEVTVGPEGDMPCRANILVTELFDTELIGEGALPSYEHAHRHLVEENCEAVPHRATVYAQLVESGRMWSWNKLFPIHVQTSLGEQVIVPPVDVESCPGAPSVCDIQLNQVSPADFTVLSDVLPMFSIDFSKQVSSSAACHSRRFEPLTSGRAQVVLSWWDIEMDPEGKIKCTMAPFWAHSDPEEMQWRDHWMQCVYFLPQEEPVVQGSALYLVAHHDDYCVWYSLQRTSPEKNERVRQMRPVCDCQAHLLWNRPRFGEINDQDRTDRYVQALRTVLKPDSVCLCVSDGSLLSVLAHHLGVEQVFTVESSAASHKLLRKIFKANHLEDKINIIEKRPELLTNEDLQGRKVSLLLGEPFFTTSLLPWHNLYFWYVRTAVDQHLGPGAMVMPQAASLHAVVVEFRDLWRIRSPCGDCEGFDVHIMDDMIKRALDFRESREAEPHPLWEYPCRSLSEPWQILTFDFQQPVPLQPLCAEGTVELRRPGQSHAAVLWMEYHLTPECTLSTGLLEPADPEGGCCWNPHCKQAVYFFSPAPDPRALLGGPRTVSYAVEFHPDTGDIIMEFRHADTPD
inactive: lapatinib -0.006 | pictilisib 0 | crizotinib 0.025 | [1] -0.014 | duvelisib 0.035 | gandotinib -0.045 | tozasertib 0.039 | doramapimod -0.025 | bafetinib -0.01 | [2] -0.008

POLD1 (UniProt P28340)
Chain of UniProt P28340 (P28340 whole entry, looked up): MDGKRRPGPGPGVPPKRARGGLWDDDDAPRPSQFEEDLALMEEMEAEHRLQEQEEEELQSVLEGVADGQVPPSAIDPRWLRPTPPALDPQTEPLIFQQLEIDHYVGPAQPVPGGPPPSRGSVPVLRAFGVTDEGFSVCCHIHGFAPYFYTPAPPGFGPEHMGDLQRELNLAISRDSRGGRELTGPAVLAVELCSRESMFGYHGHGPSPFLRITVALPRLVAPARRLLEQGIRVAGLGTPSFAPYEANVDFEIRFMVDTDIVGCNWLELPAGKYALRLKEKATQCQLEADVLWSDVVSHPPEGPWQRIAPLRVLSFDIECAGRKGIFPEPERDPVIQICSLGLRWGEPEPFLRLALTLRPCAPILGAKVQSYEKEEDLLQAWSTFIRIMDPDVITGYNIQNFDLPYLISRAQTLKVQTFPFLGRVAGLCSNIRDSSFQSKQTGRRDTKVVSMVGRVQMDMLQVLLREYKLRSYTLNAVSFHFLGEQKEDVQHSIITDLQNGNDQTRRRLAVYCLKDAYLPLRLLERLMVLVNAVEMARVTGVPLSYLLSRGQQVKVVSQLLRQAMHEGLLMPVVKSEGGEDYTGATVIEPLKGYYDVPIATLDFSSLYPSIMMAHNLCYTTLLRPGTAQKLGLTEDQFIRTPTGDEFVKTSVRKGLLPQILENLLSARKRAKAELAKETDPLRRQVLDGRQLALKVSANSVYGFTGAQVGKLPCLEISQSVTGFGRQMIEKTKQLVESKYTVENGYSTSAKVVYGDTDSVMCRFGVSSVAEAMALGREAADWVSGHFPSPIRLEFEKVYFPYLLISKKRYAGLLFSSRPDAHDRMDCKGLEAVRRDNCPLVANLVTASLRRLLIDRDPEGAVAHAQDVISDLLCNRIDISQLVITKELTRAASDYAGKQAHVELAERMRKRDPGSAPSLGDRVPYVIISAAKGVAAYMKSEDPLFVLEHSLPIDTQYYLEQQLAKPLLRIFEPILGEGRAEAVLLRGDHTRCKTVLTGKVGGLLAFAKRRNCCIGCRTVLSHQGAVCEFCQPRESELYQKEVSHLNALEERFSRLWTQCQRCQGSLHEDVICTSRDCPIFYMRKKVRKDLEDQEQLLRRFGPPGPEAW
inactive: lapatinib -0.014 | pictilisib -0.021 | crizotinib -0.022 | [1] 0.013 | duvelisib -0.019 | gandotinib -0.061 | tozasertib 0.003 | doramapimod 0.02 | bafetinib -0.022 | [2] 0.017
